{
  "source": "paper PMC4552634",
  "about": "“A New Set of Chemical Starting Points with Plasmodium falciparum Transmission-Blocking Potential for Antimalarial Drug Discovery” (PLoS ONE, 2015)",
  "note": "About 3,200 (25%) of roughly 13,000 compounds showed an effect of 50% or more. The list shows a part of the results.",
  "data": [
    {"system": "P. falciparum stage V gametocytes", "parameters": "BacTiter-Glo ATP luminescence viability of purified stage V gametocytes in 384-well plates, per cent inhibition versus DMSO", "conditions": "48 h, 5 µM; inhibitor", "units": {"% Inhibition": "%"}, "values": [
      {"smiles": "CC(C)(C)c1cc(C(=O)N2CCN(c3ncnc4ccsc34)CC2)n(Cc2ccccc2)n1", "note": "[TCMDC-133771]", "% Inhibition": -19.67},
      {"smiles": "Cn1nc2ccc3ccccc3c2nc1=N", "note": "[TCMDC-131260]", "% Inhibition": 93.18},
      {"smiles": "COc1ccccc1CN1CCC(NC(=O)c2ccc(-c3cccc(Cl)c3)s2)CC1", "note": "[TCMDC-134356]", "% Inhibition": -14.44},
      {"smiles": "CC(=O)c1cccc2cc(C(=O)NC3CCC(CCN4CCc5ccc(C#N)cc5C4)CC3)[nH]c12", "note": "(centres unmarked) [TCMDC-139192]", "% Inhibition": 14.52},
      {"smiles": "CCn1c(/C=C/c2cc(Br)ccc2O)nc2ccccc2c1=O", "note": "[TCMDC-124092]", "% Inhibition": 7.095},
      {"smiles": "O=C(C=Cc1ccccc1)Nc1ccc(C#CC=Cc2ccc(NC(=O)C=Cc3ccccc3)cc2)cc1", "note": "[TCMDC-125718]", "% Inhibition": -11.21},
      {"smiles": "O=C(/C=C/c1ccc(Cl)cc1)NCCCCCN1CCN(C(=O)C=Cc2ccc(Cl)c(Cl)c2)CC1", "note": "[TCMDC-135914]", "% Inhibition": 71.52},
      {"smiles": "CCOC(=O)c1ccc(-n2c(C)cc(C=C3SC(=Nc4ccccc4)N(C4CCCC4)C3=O)c2C)cc1", "note": "[TCMDC-125697]", "% Inhibition": -3.505},
      {"smiles": "CC(O)C1CCCCN1C(=O)c1cccc(-c2cccc(-c3nc4ccccc4[nH]3)c2)c1", "note": "(stereo not drawn) [TCMDC-132313]", "% Inhibition": 8.745},
      {"smiles": "CC(C)CCN1CCCN(Cc2cccc(NC(=O)c3ccc(Cl)c(Cl)c3)c2)CC1", "note": "[TCMDC-141827]", "% Inhibition": 68.73},
      {"smiles": "CC1CN(c2ccc(C(=O)NCC3CC3)cc2NC(=O)OCc2ccccc2)CC(C)O1", "note": "(centres unmarked) [TCMDC-134641]", "% Inhibition": 11.9},
      {"smiles": "CC1(C)N=C(N)N=C(N)N1OCCOc1ccc2ccccc2c1", "note": "[TCMDC-131609]", "% Inhibition": -8.756},
      {"smiles": "CCCCCCOc1ccccc1C(=O)NCCOc1ccc(Cl)cc1", "note": "[TCMDC-124012]", "% Inhibition": -9.249},
      {"smiles": "CC(=O)Nc1ccc(C#Cc2ccc(-c3c(C)[nH]c(C)c(Cl)c3=O)cc2)cc1", "note": "[TCMDC-135653]", "% Inhibition": 34.03},
      {"smiles": "N=C1N=C(N)NC2(CCCCC2)N1OCC1CCCCC1", "note": "[TCMDC-131617]", "% Inhibition": -29.76},
      {"smiles": "CCc1ccccc1N1CCN(CCCCNC(=O)c2ccc(NC(=O)c3ccc(Cl)cc3)cc2)CC1", "note": "[TCMDC-138192]", "% Inhibition": 63.87},
      {"smiles": "COc1ccc2nccc([C@@H](O)CN3CCC(NCCNc4ccccn4)CC3)c2c1", "note": "[TCMDC-140562]", "% Inhibition": 28.84}
    ]}
  ]
}
